The values below come from PubChem BioAssay (Tox21).

Records with an inconclusive call do not appear. Some structures have more than one record in an assay (separate samples or runs), and their calls can disagree. A number with no mark means an inactive call. The source made the active and inactive calls. Unless noted, the call rests on the fitted dose curve; in most records, active means well fitted curve in the direction sought with a large enough effect in the repeat runs; inconclusive means weak or mixed curves; inactive means no such curve, though single readings can be large; an effect the other way counts as inactive or inconclusive.

Assay [1] can be described thus: qHTS assay to identify small molecule agonists of the vitamin D receptor (VDR) signaling pathway - cell viability counter screen (AID 743224). Further: on the % scale 0 is the no-effect control and ±100 the full control effect; nearly all actives have a fitted effect of over 50% in size. A digest of the protocol: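 In parallel with the bla FRET readout, cytotoxicity toward VDR-bla cells after 16 h compound exposure was assessed by CellTiter-Glo, with luminescence recorded after a 30 min room-temperature incubation.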

The nature of assay [2]: qHTS assay to identify small molecule agonists of the NFkB signaling pathway (AID 1159509; active means well fitted curve in the direction sought with a large enough effect in the signal ratio in the repeat runs, not every such curve was filed as active; the % refers to the signal ratio; further: on the % scale 0 is the no-effect control and ±100 the full control effect). The gist of the method:
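Readout: FRET fluorescence, 405 nm excitation, 460/530 nm emission; beta-lactamase expression disrupts FRET. Cells: ME-180 stably carrying NF-kB-driven bla reporter. Compound exposure 5 hr, 37 C, 5% CO2.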
On the technique in general: qHTS replaces the single test concentration by a dilution series.

A short description of assay [3]: qHTS assay to identify small molecule agonists of the NFkB signaling pathway - cell viability counter screen (AID 1159515; calls by dose curve; further: on the % scale 0 is the no-effect control and ±100 the full control effect; nearly all actives have a fitted effect of over 55% in size). The gist of the method: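 Plate 2,000 NFkB-bla ME-180 cells/well; incubate overnight. Add compounds, 5 hr at 37 C. Add FRET substrate, 1.5 hr RT. Add CellTiter-Glo, 30 min RT; read luminescence.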
Assay [4] can be described thus: qHTS assay to identify small molecule agonists of the endoplasmic reticulum stress response signaling pathway (AID 1159516; active means well fitted activation curve with a large enough effect in the signal ratio in the repeat runs, not every such curve was filed as active; the % refers to the signal ratio; further: on the % scale 0 is the no-effect control and ±100 the full control effect). The gist of the method:
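Beta-lactamase expression from the ER stress response element in HeLa reporter cells is quantified with the LiveBLAzer B/G FRET substrate, read at 405 nm excitation after 2 hr at room temperature, following 5 hr compound treatment at 37 C.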

Assay [5] is described as follows: qHTS assay to identify small molecule agonists of the endoplasmic reticulum stress response signaling pathway - cell viability counter screen (AID 1159517; calls by dose curve; further: on the % scale 0 is the no-effect control and ±100 the full control effect; nearly all actives have a fitted effect of over 50% in size). The gist of the method:
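Cytotoxicity of test compounds toward ESRE-bla HeLa cells was assessed after 5 hr exposure. The luminescent CellTiter-Glo signal was measured 30 min after reagent addition.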

Assay [6] can be described thus: qHTS assay to identify small molecule antagonists of the retinoid-related orphan receptor gamma (ROR-gamma) signaling pathway - cell viability counter screen (AID 1159520). Further: on the % scale 0 is the no-effect control and ±100 the full control effect; nearly all actives have a fitted effect of over 50% in size. A digest of the protocol:
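Tet-on ROR gamma CHO cells (1,000/well) were plated 4 hr, given compounds in DMSO for 2 hr at 37 C, then induced with 1 uM final doxycycline for 16 hr. Viability was read as ATP by CellTiter-Glo luminescence after 30 min.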

The nature of assay [7]: qHTS assay to identify small molecule agonists of the AP-1 signaling pathway (AID 1159526; calls by dose curve; further: on the % scale 0 is the no-effect control and ±100 the full control effect).
The target in assay [8] is Retinoic acid receptor RXR-alpha (Homo sapiens) (UniProt P19793). Nature of the assay: qHTS assay to identify small molecule agonists of the RXR signaling pathway (AID 1159527; calls by dose curve; further: on the % scale 0 is the no-effect control and ±100 the full control effect; nearly all actives have a fitted effect of over 35% in size). The gist of the method: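 Agonist-mode beta-lactamase reporter assay: HEK 293T RXR-alpha-UAS-bla cells treated 16 hr at 37 C with compounds, 9-cis retinoic acid as positive control. LiveBLAzer FRET substrate, 405 nm excitation, 460/530 nm emission.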
Sequence of Retinoic acid receptor RXR-alpha (Homo sapiens) (P19793 whole entry, looked up): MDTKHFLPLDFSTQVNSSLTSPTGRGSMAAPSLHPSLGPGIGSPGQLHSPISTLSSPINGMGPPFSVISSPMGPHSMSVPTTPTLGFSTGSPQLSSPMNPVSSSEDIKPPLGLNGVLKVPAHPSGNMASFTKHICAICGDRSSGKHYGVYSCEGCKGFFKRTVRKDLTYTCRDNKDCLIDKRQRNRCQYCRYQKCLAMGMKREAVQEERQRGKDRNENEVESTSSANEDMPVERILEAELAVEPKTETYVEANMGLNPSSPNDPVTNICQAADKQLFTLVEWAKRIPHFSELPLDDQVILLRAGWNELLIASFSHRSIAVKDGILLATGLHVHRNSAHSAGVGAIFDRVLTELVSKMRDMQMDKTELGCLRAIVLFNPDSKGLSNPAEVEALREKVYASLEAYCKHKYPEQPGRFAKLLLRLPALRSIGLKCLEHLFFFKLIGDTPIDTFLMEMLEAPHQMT

Assay [9] is described as follows: qHTS assay to identify small molecule agonists of the RXR signaling pathway - cell viability counter screen (AID 1159529). Further: on the % scale 0 is the no-effect control and ±100 the full control effect; nearly all actives have a fitted effect of over 50% in size. A digest of the protocol:
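CellTiter-Glo luminescence gave viability in the wells also read for beta-lactamase. Cells (RXR-alpha-UAS-bla HEK 293T, 2% charcoal-stripped FBS medium) had 5 hr plating, then 16 hr compound exposure at 37 C; tetraoctyl ammonium bromide served as positive control.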

A short description of assay [10]: qHTS assay to identify small molecule antagonists of the retinoid acid receptor (RAR) signaling pathway - cell viability counter screen (AID 1159551). Further: on the % scale 0 is the no-effect control and ±100 the full control effect; nearly all actives have a fitted effect of over 35% in size. The gist of the method:
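Viability of C3RL4 cells is quantified from ATP by luminescence after 6 h treatment at 37 C with compounds and 1 uM retinol.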

A short description of assay [11]: qHTS assay to identify small molecule antagonists of the retinoic acid receptor (RAR) signaling pathway (AID 1159552). A digest of the protocol:
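Luminescent RARE reporter read-out in C3RL4 cells: 6 hr co-treatment at 37 C of test compounds with retinol at 1 uM final. Cells plated overnight beforehand; luciferase reagent incubated 30 min at room temperature before reading.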

Assay [12] can be described thus: qHTS assay to identify small molecule agonists of the retinoic acid receptor (RAR) signaling pathway (AID 1159553). Further: on the % scale 0 is the no-effect control and ±100 the full control effect. The note with it: C3RL4 RARE luciferase reporter, agonist, 6 h. The gist of the method: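 Compounds dissolved in DMSO were pinned onto C3RL4 cells seeded the previous day, and plates were held 6 hr at 37 C. RARE-driven luciferase output was then read by luminescence.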

Assay [13] in a line: qHTS assay to identify small molecule antagonists of the estrogen related receptor (ERR) signaling pathway from Tox21 library - cell viability counter screen (AID 1224834). Further: on the % scale 0 is the no-effect control and ±100 the full control effect; nearly all actives have a fitted effect of over 30% in size. The gist of the method:
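In this quantitative HTS format, ERR cells receive compounds in DMSO and are incubated for 17.5 h at 37 C. Live-cell protease activity is then detected with CellTiter-Fluor.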

A short description of assay [14]: qHTS assay to identify small molecule agonists of the constitutive androstane receptor (CAR) signaling pathway - cell viability counter screen (AID 1224836). Further: on the % scale 0 is the no-effect control and ±100 the full control effect; nearly all actives have a fitted effect of over 45% in size. A digest of the protocol: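 Cell viability multiplexed with the CAR agonist screen: CellTiter-Fluor fluorescence after 23 hr at 37 C. HepG2-CYP2B6-hCAR cells got compounds at 15 concentrations with PK11195 at 0.75 uM final.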

Assay [15] concerns the target Nuclear receptor ROR-gamma (Homo sapiens) (UniProt P51449). Kind of assay: qHTS assay to identify small molecule antagonists of the retinoid-related orphan receptor gamma (ROR-gamma) signaling pathway (AID 1159521). The gist of the method:
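Antagonist read-out: drop in luminescence (ONE-Glo) from an RORE-LUC reporter in CHO cells with doxycycline-inducible ROR-gamma; 2 hr compound pretreatment, 1 uM doxycycline, 16 hr incubation at 37 C.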

Assay [16] in a line: qHTS assay to identify small molecule agonists of the AP-1 signaling pathway - cell viability counter screen (AID 1159525; calls by dose curve; further: nearly all actives have a fitted effect of over 55% in size). The gist of the method:
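Each titration point was normalised to DMSO and tetra n-octyl ammonium bromide controls. The read was Cell Titer Glo luminescence after 30 min at RT, following 5 h compound exposure of ME-180 AP-1-bla cells at 37 °C.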

The target of assay [17] is Luciferin 4-monooxygenase (Photinus pyralis) (UniProt P08659). Nature of the assay: qHTS assay to identify small molecule inhibitors of firefly luciferase (AID 1224835). Further: on the % scale 0 is the no-effect control and ±100 the full control effect; nearly all actives have a fitted effect of over 25% in size. The gist of the method: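 Quantitative HTS format; KM concentrations of both substrates. Purified P. pyralis FLuc activity quantified from luminescence images.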
Sequence of Luciferin 4-monooxygenase (Photinus pyralis) (P08659 whole entry, looked up): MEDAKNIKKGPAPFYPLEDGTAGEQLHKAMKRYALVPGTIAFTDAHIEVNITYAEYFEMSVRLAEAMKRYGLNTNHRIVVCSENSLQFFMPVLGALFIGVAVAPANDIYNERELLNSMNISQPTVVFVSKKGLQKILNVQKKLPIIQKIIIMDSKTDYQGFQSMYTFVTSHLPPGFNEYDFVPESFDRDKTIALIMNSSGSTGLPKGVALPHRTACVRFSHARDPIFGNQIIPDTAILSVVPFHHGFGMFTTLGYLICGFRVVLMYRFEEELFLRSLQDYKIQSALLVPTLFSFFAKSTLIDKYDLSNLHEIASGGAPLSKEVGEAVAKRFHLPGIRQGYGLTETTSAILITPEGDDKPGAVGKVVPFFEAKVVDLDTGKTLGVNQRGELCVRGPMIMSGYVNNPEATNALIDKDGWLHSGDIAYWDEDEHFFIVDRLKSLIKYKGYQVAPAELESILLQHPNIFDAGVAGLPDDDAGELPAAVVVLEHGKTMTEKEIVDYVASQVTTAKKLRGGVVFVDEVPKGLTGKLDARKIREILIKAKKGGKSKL
The nature of assay [18]: qHTS assay to identify small molecule antagonists of the vitamin D receptor (VDR) signaling pathway - cell viability counter screen (AID 743225). The gist of the method: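 Cytotoxicity counter screen read by CellTiter-Glo luminescence (30 min, room temperature) in the same wells as the VDR-bla antagonist readout. HEK 293T VDR-UAS-bla cells had 16 h at 37C with compound and 3 nM (final) 1-alpha,25-dihydroxyvitamin D3, then 2 h with FRET substrate.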

The mark [19] stands for this setting: activation: at 73.3 µM (top of the series) unless noted.

For `Cc1[nH]c(=O)n(C(C)(C)C)c(=O)c1Cl`, the compound was called inactive in assay [1], in [2], in assay [3], in [4], in assay [5] and in assay [10]. The Potency result in [6], in assay [7], in [8], in [9], in [11] and in [12] (setting [19]) was “inactive” throughout. Moreover, the Potency result in assay [13] and in assay [14] was “inactive” in each case.

Turning to `Cc1ccc([N+](=O)[O-])cc1C`, the outcome in assay [1], in assay [2], in assay [4], in assay [5] and in assay [10] was inactive. Moreover, the Potency result in [6], in assay [15], in assay [16], in [7], in [9] and in assay [11] was “inactive” in each case. The Potency entry in assay [12] (setting [19]), in [13], in [17] and in assay [14] was “inactive” throughout.

Regarding `O=c1n(Cl)c(=O)n(Cl)c(=O)n1Cl`, the call in [1], in [18], in assay [2], in assay [4], in assay [5] and in assay [10] was inactive. For the same compound, the Potency entry in [6], in assay [7], in assay [8], in assay [9], in assay [11] and in assay [12] (setting [19]) was “inactive” in each case. For the same compound, the Potency entry in assay [13] and in [14] was “inactive” throughout.

`CC(C)NC(=O)N1CC(=O)N(c2cc(Cl)cc(Cl)c2)C1=O`: the outcome in assay [1], in assay [18], in [2], in assay [4], in [5] and in assay [10] was inactive. The Potency entry in assay [6], in [16], in assay [7], in [8], in [9] and in [13] was “inactive” in each case. The Potency result in assay [17] and in assay [14] was “inactive” in each case.

Turning to `CCOP(=S)(OCC)Oc1cnc2ccccc2n1`, the compound was classed as inactive in assay [1], in assay [2], in assay [3], in assay [4], in [5] and in [10]. Besides, the Potency result in assay [6], in assay [16], in assay [7], in assay [9], in assay [11] and in assay [12] (setting [19]) was “inactive” each time. For the same compound, the Potency result in assay [13] was “inactive”.

As to `CC(C)(C)C(O)(CCc1ccc(Cl)cc1)Cn1cncn1` (configuration not stated), the compound was called inactive in [1], in assay [18], in assay [2], in assay [3], in [4] and in assay [5]. The compound was classed as inactive in assay [10]. In addition, the Potency entry in [6], in [7], in [8], in assay [9], in assay [11] and in [17] was “inactive” in each case. For the same compound, in [14], the Potency entry is “inactive”. For the same compound, the activation in assay [12] (setting [19]) was -3.95% [at 94.8 µM] (active); in assay [12] (at 73.3 µM (top of the series)), -2.94%.

In the case of `CC(C)=C[C@@H]1[C@@H](C(=O)OCc2coc(Cc3ccccc3)c2)C1(C)C`, the result in assay [1], in [2], in assay [4], in assay [5] and in [10] was inactive. The Potency result in [6], in [16], in assay [7], in [9], in assay [11] and in assay [12] (setting [19]) was “inactive” throughout. For the same compound, in assay [13], the Potency entry was “inactive”.

Take `c1ccc2c(c1)Oc1ccccc1O2`: the compound was classed as inactive in assay [1], in assay [2], in assay [4], in assay [5] and in assay [10]. The Potency entry in assay [6], in [15], in assay [7], in assay [8], in assay [9] and in assay [11] was “inactive” in each case. The Potency entry in assay [12] (setting [19]), in assay [13] and in assay [14] was “inactive” each time.

For `CC(C)(Cl)Cl`, the result in assay [1], in assay [2], in [4], in assay [5] and in [10] was inactive. For the same compound, the Potency result in [6], in assay [16], in [7], in assay [8], in [9] and in assay [11] was “inactive” in each case. Further, the Potency result in [12] (setting [19]), in [13], in assay [17] and in [14] was “inactive” throughout.
